“And” between values parts separate entries of the source, which are not always exact repeats. Equal entries are not always repeated. About 83,000 compounds went through this panel and 20% of them were active in at least one assay; those are over-represented in the sample as a whole.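 Compound tested at a single concentration for 48 hours in 96-well plates; a percent growth value below 10 was scored as active.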 The source made the active and inactive calls.
tested on: MDA-MB-468 breast; assay: NCI-60 one-dose screen, 48 h (100 = growth as untreated, 0 = no growth, -100 = all killed); settings: 10 µM unless noted

Row | SMILES | growth
1 | Cn1cc(-c2csc(-c3cn(CCCCN4CCCCC4)c4ccccc34)n2)c2cccnc21 | -26.9% (active)
2 | O=[N+]([O-])/C=C/c1ccc(Cl)cc1[N+](=O)[O-] | -55.9% (active)
3 | CC[C@H](C)[C@H](NC(=O)[C@H]1CCCCN1C)C(=O)N(C)[C@H](C[C@@H](OC(C)=O)c1cccc(C(=O)N[C@@H](Cc2ccccc2)C[C@H](C)C(=O)O)n1)C(C)C | 31.2% (inactive)
4 | O=CC1(c2ccccc2)CCN(Cc2ccccc2)CC1 | 103% (inactive)
5 | ClCc1ccc(Cl)c(Cl)c1 | 90.7% (inactive)
6 | COc1cccc2c1cc([N+](=O)[O-])c1c(C(=O)O)cc3c(c12)OCO3 | -46.6% (active) and 100% (inactive)
7 | ClCCN(CCCl)c1ccc(OCc2ccccc2)cc1 | 58.3% (inactive)
8 | CC[C@@H]1[C@@H](C)O[C@@](O)([C@@H](C)[C@H](O)[C@H](C)[C@H]2OC(=O)/C=C/C=C/[C@H](C)[C@@H]([C@@H](C)[C@@H](O)[C@H](C)[C@@]3(O)C[C@@H](O[C@H]4C[C@@H](O)[C@H](O)C(C)O4)[C@H](CC)[C@@H](C)O3)OC(=O)/C=C/C=C/[C@@H]2C)C[C@H]1O[C@@H]1C[C@@H](O)[C@H](O)C(C)O1 (stereo not given in full) | -83.6% (active)
9 | N#CCc1ccc(CC#N)cc1 | 100% (inactive)
10 | Cc1ccc(P(=O)(O)O)cc1 | 88.3% (inactive)
11 | C[CH2][Sn]([Cl])([Cl])[CH2]C.Oc1ccccc1C=NCCN=Cc1ccccc1O | 103% (inactive)
12 | O=C(CC1(O)C(=O)Nc2ccc(F)cc21)c1ccc(C(=O)NCC2CCC3(CC2)OOC2(CCCCC2)OO3)cc1 (stereo not given) | 47.6% (inactive)
13 | CCN(CC)CCOC(=O)C(OC(C)C)(c1ccccc1)c1ccccc1 | 95.1% (inactive)
14 | O=C(O)C1C(C(=O)O)C2(Cl)C(Cl)=C(Cl)C1(Cl)C2(Cl)Cl.[Hg] (stereo not given) | 58.4% (inactive)
15 | CNC(=O)Oc1ccc(N(C)C)cc1C(C)C | 74.8% (inactive)
16 | Oc1cc[c]([Hg][Cl])cc1 | 93.6% (inactive)
17 | O=C(Nc1ccc(Cl)cc1)Nc1nccs1 | 16.4% (inactive)
18 | N#CC1(C#N)C(c2ccc(N(CCCl)CCCl)cc2)OC23CCCCC2C1(C#N)C(=N)O3 (stereo not given) | 56.5% (inactive)
19 | O=[N+]([O-])c1ccc([Se]C2CCCCC2Cl)c([N+](=O)[O-])c1 (stereo not given) | 90.5% (inactive)
20 | COc1cc(/C=C\c2cc(OC)c(OC)c(OC)c2)cc(N/C=C\C(=O)c2cc(OC)c(OC)c(OC)c2)c1OC | -10.6% (active)

Row | SMILES | growth
21 | CN(C)C(=O)Oc1ccccc1 | 113% (inactive)
22 | C[Se]C(=O)c1ccccc1OC(C)=O | 45% (inactive)
23 | C[C@@H]1O[C@@H](O[C@H]2C[C@@H](O)[C@]3(CO)C4C(CC[C@]3(O)C2)[C@@]2(O)CC[C@H](C3=CC(=O)OC3)[C@@]2(C)C[C@H]4O)[C@H](O)[C@H](O)[C@H]1O (stereo not given in full) | -68.2% (active)
24 | CC(=O)O[C@H](C[C@H](C(C)C)N(C)C(=O)[C@@H](NC(=O)[C@H]1CCCCN1C)C(C)C)c1nc(C(=O)N[C@@H](Cc2ccccc2)C[C@H](C)C(=O)O)c(C)s1 | 11.4% (inactive)
25 | CO[C@H]1[C@H](O[C@@H]2C[C@@H]3C/C=C/C(=O)O[C@@H](CO)C[C@H](O)[C@@H]4C[C@H](C)[C@H](C/C=C\C=C\[C@H](C)C[C@H](C2)O3)O4)O[C@@H](C)[C@H](O)[C@H]1O | -4.8% (active)
26 | O=C1C=C(N2C3C4CCC(C4)C32)C(=O)C=C1c1ccccc1 (stereo not given) | 16.9% (inactive)
27 | C=CCn1cc(C=C2C(=O)N(C)C(=O)N(C)C2=O)c2ccccc21 | -35.5% (active)
28 | CC(CC(C#N)(c1ccccc1)c1ccccc1)N1CCOCC1 (stereo not given) | 107% (inactive)
29 | O=C(c1cccs1)C1NO[N+]([O-])=C1c1cccs1 (stereo not given) | -47.7% (active)
30 | CC1[C@H](C)OC(=O)CC(O)CC(O)CC(O)CCC(O)C(O)C[C@]2(O)CC(O)C(C(=O)O)C(CC(OC3O[C@H](C)[C@@H](O)[C@H](N)[C@@H]3O)/C=C/C=C/C=C/C=C/CC/C=C/C=C/[C@H](C)[C@H]1O)O2 (stereo not given in full) | 108% (inactive)
31 | CCC1CN1P(=O)(OCCOC)N1CC1CC (stereo not given) | 110% (inactive)
32 | CC[C@H](C)[C@H](NC(=O)c1nccn1C)C(=O)N(C)[C@H](C[C@@H](OC(C)=O)c1nc(C(=O)N[C@@H](Cc2ccccc2)C[C@H](C)C(=O)OC)cs1)C(C)C | 25.7% (inactive)
33 | OB([O][Hg][c]1ccccc1)[O][Hg][c]1ccccc1 | -71.2% (active)
34 | O=C(Cc1ccccc1)NC(O)C(Cl)(Cl)Cl (stereo not given) | 104% (inactive)
35 | CCCCCCCC[n+]1ccc2ccccc2c1 | 8.79% (active)
36 | CC(C)[C@@H]1NC(=O)[C@]2(C)CSC(=N2)c2csc(n2)CNC(=O)C[C@@H](/C=C/CCS)OC1=O | 30% (inactive)
37 | O=C(O)CC(Br)C(=O)CBr (stereo not given) | 105% (inactive)
38 | CN1C(=O)C(=Cc2cn(CCCCCCn3c4ccccc4c(=O)c4ccccc43)c3ccccc23)C(=O)N(C)C1=O | 81% (inactive)
39 | CC1(C)N=C(N)N=C(N)N1c1ccc(CCC(=O)Nc2ccc(S(=O)(=O)F)cc2)cc1 | 46.3% (inactive)
40 | O=C1c2ccccc2C(=O)N1[N+](=O)[O-] | 89.2% (inactive)
